Assay results from PubChem BioAssay AID576 (NMMLSC, 2007).
The whole screen tested about 24,000 compounds, of which about 150 (0.62%) were called active. The entries come from a sample that favours actives as a whole. Unmarked numbers belong to inactive results.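 How the source made its calls: active means fluorescence ratio above 2.44, which is 1 plus 3 SD of all ratios; inconclusive means signal too bright to measure linearly, ratio around 10 or more; inactive means fluorescence ratio below 2.44.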

Assay: intrinsic compound fluorescence with Jurkat cells – cell-based, flow cytometry, artefact control for VLA-4 allosteric ligand project, primary screen (AID 576);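 further: green fluorescence of cells measured with 488 nm excitation and 530 nm emission; tested at 10 µM compound in the well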
Conditions: compound autofluorescence, stronger effect = higher value, 1 = vehicle-only cell background

| Structure (SMILES) | fluorescence ratio |
| --- | --- |
| COC(=O)Cn1cc(C(=O)c2cccs2)c2ccccc21 | 0.93 |
| O=C(CC1N=C2c3ccccc3N=C(SCc3ccccc3Cl)N2C1=O)NCc1ccco1 (stereo not drawn) | 1.18 |
| O=c1c2ccccc2[nH]c(=S)n1CCN1CCC(=C(c2ccc(F)cc2)c2ccc(F)cc2)CC1 | 1.02 |
| Cc1cc(NC(=O)c2cc(-c3cccs3)on2)nn1Cc1ccc(Cl)cc1 | 1.05 |
| c1cc(-c2nn[nH]n2)ccc1CN1CCCCC1 | 1.02 |
| CCOC(=O)C1CCN(C(=O)CC2C(=O)N(Cc3ccccc3)C(C)c3nc4ccccc4n32)CC1 (stereo not drawn) | 1.02 |
| O=C1OC(NC(=O)c2ccccc2)C(N2CCOCC2)=C1Cl (stereo not drawn) | 1.07 |
| O=C(O)C1CCCN(S(=O)(=O)c2cccc3cccnc23)C1 (stereo not drawn) | 0.95 |
| O=C(c1cnn2ccccc12)N1CCc2ccccc21 | 0.92 |
| CCOC(=O)n1c(SCC(=O)N(CC)CC)nc2ccccc21 | 0.99 |
| Cc1oc(C)c(C(=O)NCCCC(=O)O)c1C(=O)NCCCC(=O)O | 1.08 |
| CCOC(=O)C1CCN(C(=O)C2CCN(S(=O)(=O)N3CCCC3)CC2)CC1 | 0.96 |
| CC(c1cccnc1)N(CCN(C)C)C(=O)Nc1ccc(Cl)c(Cl)c1 (stereo not drawn) | 1.09 |
| CCN1CCCC1CNC(=O)Cn1cnc2ccc(S(=O)(=O)N3CCC(C)CC3)cc2c1=O (stereo not drawn) | 1.05 |
| CCOC(=O)c1ccc(NC(=O)Cn2nnc(-c3ccc(C)cc3)n2)cc1 | 1.04 |
| CCOC(=O)CSc1nnc(CNC(=O)c2ccco2)n1-c1ccc(F)cc1 | 1 |
| CCN(CC(=O)Nc1ccc2c(c1)OCCO2)Cc1cc(=O)oc2cc(C)c(C)cc12 | 1.06 |
| COc1cc(-n2c(C)nc3cc(C(=O)NCc4ccco4)ccc32)cc(OC)c1OC | 1.05 |
| COc1ccccc1NC1=NC2(CCCC2)N=C(N)N1 | 1.04 |
| CCS(=O)(=O)N1CCCC(C(=O)NCc2ccc(C)cc2)C1 (stereo not drawn) | 0.99 |
| COC(=O)C1=C(C)OC(N)=C(C#N)C1c1cc(OC)ccc1OC (stereo not drawn) | 1.05 |
| ON=C1/C(=N\O)CC2(C/C1=N/O)OCCO2 | 1.11 |
| CC1CCCC(N2CCN(C(=O)c3ccc(F)cc3)CC2)C1 (stereo not drawn) | 0.93 |
| Cc1nc2sc(C(c3ccco3)N3CCC4(CC3)OCCO4)c(O)n2n1 (stereo not drawn) | 1.05 |
| Cc1cc(NC(=O)CN2CCC(O)(c3cccc(F)c3)CC2)no1 | 1.02 |

| Structure (SMILES) | fluorescence ratio |
| --- | --- |
| CCC(=O)N1CCc2cc(S(=O)(=O)NC(C(=O)N3CCc4ccccc4C3)C(C)C)ccc21 (stereo not drawn) | 0.97 |
| CCCCN(C)Cc1c(C)[nH]c2ccc(Cl)cc2c1=O | 1.01 |
| Cn1nnnc1SCc1cc(=O)[nH]c2ccccc12 | 1.06 |
| CCOC(=O)N1CCC(O)(c2cc(C)c(C)cc2C)CC1 | 0.98 |
| Cc1ccc(-c2cc(C(F)(F)F)n3nc(C(=O)N4CCCC4)cc3n2)cc1 | 1.02 |
| Cc1ccc(NC(=O)C2CCCN(S(=O)(=O)c3c(C)noc3C)C2)c(C)c1 (stereo not drawn) | 1.07 |
| CCn1c(SCC(=O)Nc2ccccc2F)nc2c(c1=O)SC(C)C2 (stereo not drawn) | 0.98 |
| Cc1noc(C)c1S(=O)(=O)NCCc1ccc(S(N)(=O)=O)cc1 | 1.07 |
| Cc1cccn2c(=O)c3cc(C(=O)N4COCC4(C)C)n(C)c3nc12 | 1.08 |
| CCCS(=O)(=O)C(=C1Nc2ccccc2N1)S(=O)(=O)CCC | 1.04 |
| O=C(CN1C(=O)C2C3C=CC(C3)C2C1=O)NCCc1ccccc1Cl (stereo not drawn) | 1.19 |
| O=C(CN1CCN(CC(=O)Nc2ccc3c(c2)OCO3)CC1)Nc1ccc(F)cc1 | 0.97 |
| N#CCCn1ncc2ccccc21 | 0.9 |
| O=C(CN1CCN(c2ccccc2F)CC1)c1ccc2c(c1)OCO2 | 1.02 |
| O=C(NCc1ccco1)c1cccn2c(=O)c3cc(Br)ccc3nc12 | 1 |
| Cc1nc(C)c2c(c1C(F)(F)F)-c1ccccc1C2(F)F | 1.11 |
| Cc1noc(C)c1CSc1nc2cc(S(=O)(=O)N3CCOCC3)ccc2o1 | 1.05 |
| Cc1cc(NS(=O)(=O)c2ccccc2)no1 | 0.95 |
| CCCC(=O)NC(C)C(c1cccs1)N1CCN(c2ccccc2)CC1 (stereo not drawn) | 1.12 |
| O=C(NCCN1C(=O)C2C3C=CC(C3)C2C1=O)Nc1ccccn1 (stereo not drawn) | 0.86 |
| COc1ccc(C2CC(c3ccc(Cl)cc3Cl)Nc3nc(N)nn32)cc1OC (stereo not drawn) | 1.06 |
| CCc1ccc(NC(=O)CSc2nc3ccccc3c(=O)n2CCN2CCOCC2)cc1 | 1.15 |
| Cc1cc(=O)n2nc(N3CCCC(C(=O)N4CCN(C)CC4)C3)sc2n1 (stereo not drawn) | 1.07 |
| CCN(CC)CCNC(=O)C1c2ccccc2C(=O)N(C)C1c1cn(C)c2ccccc12 (stereo not drawn) | 1.11 |
| O=C(Nc1cccnc1)c1ccc2c(c1)OCO2 | 1.06 |

| Structure (SMILES) | fluorescence ratio |
| --- | --- |
| O=C(Nn1cc(C(=O)N2CCN(c3ccccc3F)CC2)c2ccccc2c1=O)c1cnccn1 | 1.02 |
| O=S(=O)(O)CCN1CCOCC1 | 1.09 |
| Cc1nc(N2CCN(c3ncccn3)CC2)c2oc3ccccc3c2n1 | 1.15 |
| CCC1=C/C(=C\c2ccc3c(c2)OCO3)C(=O)S1 | 1.11 |
| CCOc1cc2[nH]c(=O)n(CCC(=O)NCc3ccc(OC)cc3)c(=O)c2cc1OCC | 0.94 |
| CC(=O)c1c(C)c[nH]c1C | 1.09 |
| Fc1ccc2nc(N3CCCCC3)sc2c1 | 1.31 |
| c1cnn(-c2cc(N3CCOCC3)ncn2)c1 | 1.1 |
| Cc1nc(SCC(=O)Nc2cc(C)on2)c2c3c(sc2n1)CCCC3 | 1.28 |
| COCCN1Cc2cccc(C(=O)Nc3ccccc3OC)c2C1=O | 1.02 |
| CCOC(=O)c1ccc(CS(=O)c2ccc(Cl)cc2)o1 (stereo not drawn) | 1.08 |
| O=C(CC1Oc2ccccc2NC1=O)NCCCN1CCN(Cc2ccccc2)CC1 (stereo not drawn) | 1.05 |
| Cc1ccc2cccc(O)c2[n+]1[O-] | 1.03 |
| CCC(C)NC(=O)C1CCC(=O)N1Cc1ccc(C)cc1 (stereo not drawn) | 0.99 |
| O=C(NCc1ccc2c(c1)OCO2)c1cc2c(s1)CS(=O)(=O)C2 | 1.08 |
| CCOC(=O)C1CCCN(C(=O)C2CCN(c3nnc(-n4cccc4)s3)CC2)C1 (stereo not drawn) | 1.06 |
| Cc1ccc2c(c1)N(CCCC(=O)NCc1cccnc1)C(=O)CO2 | 1.05 |
| O=C(NCc1ccco1)C1CCCN(S(=O)(=O)c2cccc3nonc23)C1 (stereo not drawn) | 1.11 |
| O=C(O)C1CCN(S(=O)(=O)N2CCOCC2)CC1 | 1 |
| Cc1cccc(NC(=O)C2CCN(S(=O)(=O)c3cccc4cccnc34)CC2)c1 | 1.03 |
| COc1cccc(Nc2nnc(SCC(=O)N3CC(C)OC(C)C3)s2)c1 (stereo not drawn) | 1.02 |
| CCC(=O)N1c2ccc(S(=O)(=O)CCC(=O)N3CCN(c4ccccc4)CC3)cc2CC1C (stereo not drawn) | 1.09 |
| O=C(O)CC(c1ccccc1)n1cnnn1 (stereo not drawn) | 0.92 |
| CC(C)NC(=O)CCCn1c(=S)[nH]c2cc3c(cc2c1=O)OCO3 | 1.14 |
| COc1ccc(N2C(=O)CCC(C(=O)Nc3ccccn3)C2c2ccc(OC)c(OC)c2)cc1 (stereo not drawn) | 1.01 |

| Structure (SMILES) | fluorescence ratio |
| --- | --- |
| CCOC(=O)c1c(NC(=O)c2cccs2)sc(C)c1C | 1.07 |
| CCOC(=O)CSc1nnc(CNC(=O)c2cccs2)n1-c1ccccc1 | 1.06 |
| CCOc1ccc(N(CC(=O)NCc2ccc(OC)cc2)S(=O)(=O)c2c(C)noc2C)cc1 | 0.82 |
| CN1CCCc2cc(C#N)c(=O)[nH]c21 | 1 |
| CCOc1ccc(Cn2nnc(C(=O)NCc3ccccc3)c2N)cc1 | 1.02 |
| O=C(CN1CCN(c2ccc(F)cc2)CC1)Nc1cccc(C(F)(F)F)c1 | 0.96 |
| C=CCOC(=O)C1=C(C)OC(N)=C(C#N)C1c1ccc(F)cc1 (stereo not drawn) | 1.25 |
| CCCNC(=O)C1CC(=O)N(c2ccc(OCC(=O)Nc3cccc(C)c3C)cc2)C1 (stereo not drawn) | 1.03 |
| Cc1ccc(NC(=O)CCNS(=O)(=O)c2ccc3c(c2)oc(=O)n3C)cc1C | 1.08 |
| Cc1ccc(CNC(=O)CN2CCN(Cc3ccc(Cl)cc3)C2=O)cc1 | 1.03 |
| CCc1c(C)c2c(C)[nH]nc2oc1=O | 1.2 |
| COCCNC(=O)CN1C(=O)CSc2ncccc21 | 1.05 |
| CCOC(=O)C1CCCN(C(=O)c2sc3nc(C)nc(N4CCOCC4)c3c2C)C1 (stereo not drawn) | 1.03 |
| Nc1nonc1-c1nc2ccccc2n1CCC(=O)O | 1.57 |
| CCOC(=O)C1CCN(C(=O)C2CCN(S(=O)(=O)CC)CC2)CC1 | 1.02 |
| CCOc1nc(OCC)nc(-n2cc(-c3ccccc3)nn2)n1 | 1.08 |
| CC1(C)Oc2ccc3ccc(=O)oc3c2/C(=C/NCCO)C1=O | 1.15 |
| CC1=C(C)CC2C(=O)N(c3cccc4ccccc34)C(=O)C2C1 (stereo not drawn) | 1.06 |
| CC(C)(C)NC(=O)Cn1nnc(-c2ccccc2Cl)n1 | 3.61 (active) |
| Cc1nc2c(-c3ccc(F)cc3)c(C)nn2c(C)c1CCC(=O)N1CCN(c2ccccn2)CC1 | 1.23 |
| Cc1cccc(N2CCN(S(=O)(=O)c3ccc4c(c3)c(=O)n(C)c(=O)n4C)CC2C)c1 (stereo not drawn) | 1.11 |
| Cc1c(C(=O)NCCN2CCOCC2)sc2nc(-c3ccc(F)cc3)cn12 | 1.22 |
| CCOc1ccc(CNC(=O)C2CC(=O)N(C3CCCC3)C2)cc1OC (stereo not drawn) | 0.92 |
